MITF primary: inhibitors of human MITF. actives 0.91% (n = 650,000). AlphaScreen MITF homodimerization, bead proximity signal. inhibition, % at 2.6 µM; in the data active = inhibition above about 50%
GPR151 ag: activates the human receptor GPR151 | Q8TDV0 | PathHunter beta-arrestin GPR151 cells, luminescence | activation, % at 11.2 µM | actives 1% (n = 650,000) | AID 1508602; in the data active = activation above about 4.9%
Target sequence (Q8TDV0 whole entry, looked up): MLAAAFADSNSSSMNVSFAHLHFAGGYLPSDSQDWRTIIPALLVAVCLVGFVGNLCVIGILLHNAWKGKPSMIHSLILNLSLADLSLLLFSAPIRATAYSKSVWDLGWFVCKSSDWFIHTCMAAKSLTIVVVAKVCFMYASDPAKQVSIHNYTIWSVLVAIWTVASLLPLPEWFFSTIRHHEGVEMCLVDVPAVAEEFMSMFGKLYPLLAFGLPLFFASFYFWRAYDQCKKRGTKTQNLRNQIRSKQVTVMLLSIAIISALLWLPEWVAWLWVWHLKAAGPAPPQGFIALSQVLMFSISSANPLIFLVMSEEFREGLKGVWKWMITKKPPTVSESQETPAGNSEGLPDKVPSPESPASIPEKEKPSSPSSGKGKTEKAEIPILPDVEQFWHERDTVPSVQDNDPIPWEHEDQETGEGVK
FBW7 activator: human FBW7 E3 ligase activation, primary screen. Q969H0. AlphaScreen FBW7–phospho-cyclin E peptide binding, activator screen. normalized activity (activation), % at 26.1 µM. actives 0.13% (n = 650,000). AID 1259310; in the data active = normalized activity above about 1.9%;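 note: purified mutant Fbw7 with reduced substrate affinity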
TEAD-YAP inh: TEAD-YAP interaction inhibition; HEK-TIYL cells, TEAD-Gal4/YAP UAS-luciferase luminescence; inhibition, % at 9.12 µM; actives 1.4% (n = 640,000); AID 1259422; in the data active = inhibition above about 32%
GPR151 confirm: confirmation of human GPR151 activators | shares compounds with GPR151 ag | GPR151 PathHunter beta-arrestin cells, luminescence, 90 min; % of EA-reagent control over plate median | activation, % at 11.2 µM | 6,700 tested, under 10 active | AID 1508609;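 active = mean percent activation across replicates above the confirmation screen cutoff of 4.91%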
GPR119 counter: counter-screen for GPR151 activators: effect on human GPR119; shares compounds with GPR151 ag; GPR119 PathHunter beta-arrestin cells, luminescence, 90 min; 0 = compound-well median, 100 = enzyme-acceptor control; activation, % at 11.2 µM; actives 0.3% (n = 6,700); AID 1508611;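 active = mean percent activation in the counterscreen above 29.09%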;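 note: counterscreen on off-target GPR119 to flag nonselective hits from the GPR151 activator screen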
Large screens that a line does not name were inactive (follow-up assays come after a bar, where shown). Compounds with a hit are over-represented: about 3.5% of the library has one in this group of screens.

Nc1ccc2oc(-c3ccccc3Br)nc2c1	none
CCOc1cc(/C=N/NC(=O)c2nnn(-c3nonc3N)c2CC)ccc1O	GPR151 ag 6.9 | GPR151 confirm inactive | GPR119 counter inactive
O=C(/C=C/c1ccco1)Nc1cccc2ccccc12	none
Nn1c(SCC(=O)Nc2ccc(OCc3ccccc3)cc2)nnc1-c1ccco1	GPR151 ag 5.0 | GPR151 confirm inactive | GPR119 counter inactive
CCCCNc1nc(SCC(=O)c2ccc(O)c(O)c2)nc2ccccc12	MITF primary 56, GPR151 ag 5.6 | GPR151 confirm inactive | GPR119 counter inactive
CCC1CN(Cc2cccc(C)n2)Cc2cc(OC)ccc2O1 (configuration not stated)	none
CC(C)c1ccc(NC(=O)c2ccc(N)cc2)c(N)c1	GPR151 ag 5.8 | GPR151 confirm inactive | GPR119 counter inactive
CN(C)CCCn1c(SCC(N)=O)nnc1-c1ccncc1	none
COc1cccc(C2CC(=O)Nc3cc(C)c(C)cc32)c1OC (configuration not stated)	none
Cc1c(C(=O)Nc2cc(Sc3ccc(F)cc3)cc([N+](=O)[O-])c2)sc2ncn(Cc3ccccc3F)c(=O)c12	GPR151 ag 5.1 | GPR151 confirm inactive | GPR119 counter inactive
CC(=O)Nc1ccc(NC(=O)COC(=O)c2ccc3c(c2)nc(C)n3-c2ccccc2)cc1	GPR151 ag 11 | GPR151 confirm inactive | GPR119 counter inactive
NCCC(=O)NC(c1ccc(Cl)cc1)c1nc2ccc(-c3cn[nH]c3)cc2c(=O)[nH]1 (configuration not stated)	none
CN1C(=O)C(C)(C)c2cc(S(=O)(=O)N3CCN(c4ccccc4F)CC3)ccc21	GPR151 ag 5.1 | GPR151 confirm inactive | GPR119 counter inactive
Cn1c(SCC(=O)Nc2ccc3nc(SCC(=O)Nc4ccccc4F)sc3c2)nnc1-c1ccc(Cl)cc1Cl	none
CC(=O)c1ccc(OCC(O)CN2CCCCC2C)cc1 (configuration not stated)	GPR151 ag 5.2 | GPR151 confirm inactive | GPR119 counter inactive
c1cncc(-c2noc(C34CC5CC(CC(C5)C3)C4)n2)c1	GPR151 ag 6.9 | GPR151 confirm inactive | GPR119 counter inactive
O=C(NCCc1nc(-c2ccncc2)n[nH]1)C1(c2ccccc2)CCCC1	GPR151 ag 5.9 | GPR151 confirm inactive | GPR119 counter inactive
CN(C)c1c2c(c(C#N)c3nc4ccccc4n13)CCC2	none
Cc1cccc2c1[nH]c1nc(N/N=C\c3ccccc3O)nnc12	GPR151 ag 5.0 | GPR151 confirm inactive | GPR119 counter inactive
CC(C)CCN(Cc1cc([N+](=O)[O-])cc2c1OCOC2)S(=O)(=O)c1ccccc1F	none
CN1C/C(=C/c2ccco2)C(=O)/C(=C/c2ccco2)C1	none
COCCC(=O)Nc1ccc2c(c1)CN(C(=O)c1ccc(CSC)o1)CC2	GPR151 ag 9.4 | GPR151 confirm inactive | GPR119 counter inactive
COC(=O)c1c(NC(=O)c2sc3ccccc3c2Cl)sc2c1CCCCC2	none
CC(C)c1ccc(C#N)c(SCC(=O)Nc2ccc(C(=O)O)cc2)n1	none
Cc1occc1C(=O)N/N=C/C1CCCCC1	none
Cn1c(=O)c(C(=O)Nc2ccc([N+](=O)[O-])cc2)c(O)c2ccccc21	none
OCCCNc1ncnc2sccc12	none
COCCNc1nc(SCC(=O)NCCc2ccc(S(N)(=O)=O)cc2)nc2ccccc12	GPR151 ag 4.9 | GPR151 confirm inactive | GPR119 counter inactive
Cc1cccc(-c2cnc(C)nc2C2CCCN(C(=O)CN(C)C)C2)c1 (configuration not stated)	GPR151 ag 14.5 | GPR151 confirm inactive | GPR119 counter inactive
NNC(=O)c1n[nH]c2c1CCCC2	none
Cc1ccccc1-n1c(SCC(=O)Nc2nccs2)nnc1-c1ccncc1	none
O=C1/C(=C/c2ccco2)CCc2ccccc21	none
Cc1ccc(Nc2ncccc2C(=O)NC2CCCC2)cc1	none
CCC(C(=O)NCCCN1CCOCC1)n1ncn2c(cc3occc32)c1=O (configuration not stated)	GPR151 ag 9.9 | GPR151 confirm inactive | GPR119 counter inactive
COc1cc(NC(=O)c2ccccc2OC)c(C(=O)O)cc1OC	GPR151 ag 6.7 | GPR151 confirm inactive | GPR119 counter inactive
CCn1nc(C)c(CN2CCC3(CC2)CC3C(=O)NCc2ccccc2)c1C (configuration not stated)	GPR151 ag 5.4 | GPR151 confirm inactive | GPR119 counter inactive
CCNc1nc(NCCCN2CCCC2=O)c2ncn(C(C)C)c2n1	GPR151 ag 5.4 | GPR151 confirm inactive | GPR119 counter inactive
CC(C)(C)n1nnnc1C(c1cccnc1)N1CCN(c2ccccc2F)CC1 (configuration not stated)	GPR151 ag 8.4 | GPR151 confirm inactive | GPR119 counter inactive
Cc1c(Cl)cccc1N1C(=O)C2C3C=CC(C3)C2C1=O (configuration not stated)	none
CCOc1ccc(CN2CCC(C(=O)N3CCCC3)CC2)cc1	none
COc1cccc(CN2CCC3(CC2)CC3C(=O)NCc2cccc(C(F)(F)F)c2)c1O (configuration not stated)	GPR151 ag 5.0 | GPR151 confirm inactive | GPR119 counter inactive
Fc1cccc(Oc2ncnc3c2cnn3-c2cccc(Cl)c2)c1	none
COc1ccc(NC(=O)C(C)NS(=O)(=O)c2ccc(C)cc2)cc1OC (configuration not stated)	GPR151 ag 13 | GPR151 confirm inactive | GPR119 counter inactive
COc1ccc(NC(=O)/C=C/c2ccc([N+](=O)[O-])cc2)cc1Cl	none
O=C(CC(=O)Nc1ccc(F)cc1F)Nc1ccc2nc3n(c(=O)c2c1)CCCCC3	none
NC(=O)c1ccc[n+](CC(=O)NCc2ccco2)c1	none
CCc1nc2ccc(-c3ccc4nc(CC)oc(=O)c4c3)cc2c(=O)o1	GPR151 ag 8.8 | GPR151 confirm inactive | GPR119 counter inactive
CC1(C)Cc2cccc(OCC(=O)NNC(=O)c3cccc(Cl)c3)c2O1	none
COc1ccc(C(=O)N2CCNC(=O)C2CC(=O)Nc2cccc(Cl)c2Cl)cc1 (configuration not stated)	none
COc1ccccc1NC(=O)c1c(NC(=O)CCC(=O)O)sc2c1CCC(C(C)(C)C)C2 (configuration not stated)	none
CC(C)OCCCNC(=O)c1ccccc1N(Cc1ccccc1)S(C)(=O)=O	none
Fc1ccc(C2=CC(c3ccccc3)n3nnnc3N2)cc1 (configuration not stated)	none
COc1ccc(-c2noc(NCc3cccc(Cl)c3)n2)cc1OC	GPR151 ag 4.9 | GPR151 confirm inactive | GPR119 counter inactive
Cc1cc2c(cc1S(=O)(=O)Nc1ccccc1Br)OCCN2C	GPR151 ag 9.7 | GPR151 confirm inactive | GPR119 counter inactive
O=C(CSc1nnnn1C1CCCCC1)N1CCCCC1	GPR151 ag 5.0 | GPR151 confirm inactive | GPR119 counter inactive
CC(C)N1CCN(Cc2ccc(OC3CCCC3)cc2)CC1CCO (configuration not stated)	GPR151 ag 17.3 | GPR151 confirm inactive | GPR119 counter inactive
